Test results from PubChem BioAssay (NCI).
The panel holds about 83,000 compounds, 20% with a hit somewhere; the sample as a whole holds those more often.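 Plates (96-well) were seeded with cells, treated with compound at one concentration, and incubated for 48 hours before percent growth was determined.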 Unmarked numbers belong to inactive results. Active and inactive are the calls of the source. How the source made its calls: active means growth percent below 10; inactive means the rest.

Tests used:
Assay in all cases: NCI-60 one-dose screen, 48 h (100 = growth as untreated, 0 = no growth, -100 = all killed)
DU-145 prostate = conditions: 10 µM unless noted
K-562 leukemia = conditions: 10 µM unless noted
MALME-3M melanoma = conditions: 10 µM unless noted
MDA-MB-231 breast = conditions: 10 µM unless noted
RXF 393 renal = conditions: 10 µM unless noted
SF-268 CNS = conditions: 10 µM unless noted
SF-295 CNS = conditions: 10 µM unless noted
SF-539 CNS = conditions: 10 µM unless noted
UACC-257 melanoma = conditions: 10 µM
M14 melanoma = conditions: 10 µM unless noted
HCT-15 colon = conditions: 10 µM unless noted
HT29 colon = conditions: 10 µM unless noted
SNB-75 CNS = conditions: 10 µM unless noted
SNB-19 CNS = conditions: 10 µM unless noted
U251 CNS = conditions: 10 µM unless noted
PC-3 prostate = conditions: 10 µM unless noted
SK-MEL-5 melanoma = conditions: 10 µM unless noted
UACC-62 melanoma = conditions: 10 µM unless noted
LOX IMVI melanoma = conditions: 10 µM unless noted
SK-MEL-28 melanoma = conditions: 10 µM unless noted

| SMILES | growth (DU-145 prostate) | growth (K-562 leukemia) | growth (MALME-3M melanoma) | growth (MDA-MB-231 breast) | growth (RXF 393 renal) | growth (SF-268 CNS) | growth (SF-295 CNS) | growth (SF-539 CNS) | growth (UACC-257 melanoma) | growth (M14 melanoma) | growth (HCT-15 colon) | growth (HT29 colon) | growth (SNB-75 CNS) | growth (SNB-19 CNS) | growth (U251 CNS) | growth (PC-3 prostate) | growth (SK-MEL-5 melanoma) | growth (UACC-62 melanoma) | growth (LOX IMVI melanoma) | growth (SK-MEL-28 melanoma) |
| --- | --- | --- | --- | --- | --- | --- | --- | --- | --- | --- | --- | --- | --- | --- | --- | --- | --- | --- | --- | --- |
| O=C1Nc2cc(OC(F)(F)F)ccc2Oc2ccc(-c3ccnc(N4CCNCC4)c3)cc21 | -48.5% (active) | -11.4% (active) | -79.3% (active) | -38.2% (active) | -73.4% (active) | 26.8% | -25.7% (active) | -89.8% (active) | 77.3% | -90.5% (active) | -51.4% (active) | -72.7% (active) | -5.02% (active) | 27.2% | -78.6% (active) | 13.8% | -85.3% (active) | -70.7% (active) | -85.8% (active) | -80.9% (active) |
| COc1cc(C(=O)c2cc(C(C)=O)c3c4ccccc4ccn23)cc(OC)c1OC | 94.4% | 23.9% | 64.6% | 54.7% | 49.2% | 74.3% | 55.2% | 75.3% | 75.8% | 58.6% | 28.5% | 39.6% | 45.3% | 64.3% | 73.6% | 48.1% | 22.9% | 38% | 58.4% | 80.9% |
| COc1cc(/C=N/Nc2ccnc3cc(Cl)ccc23)cc(OC)c1O | -24.6% (active) | -54.8% (active) | -88.3% (active) | -74.6% (active) | -86.8% (active) | -37.3% (active) | -80.3% (active) | -85% (active) | 112% | -90.1% (active) | -58.9% (active) | 8.25% (active) | -81.5% (active) | -24.5% (active) | -87.1% (active) | -61.1% (active) | -92.7% (active) | 101% | -96.2% (active) | 98.4% |
| COc1ccc2c(c1)oc1c3[nH]c4ccccc4c3c3c(c21)C(=O)N(O)C3=O | 38.2% | 31.2% | 64.4% | 82.9% | 31.9% | 33.5% | 29.7% | 28.9% | 78.8% | 29.9% | 50.5% | 38.3% | 39.7% | 32.6% | 15.7% | 45.4% | -22.1% (active) | 12.4% | -76% (active) | 76.3% |
| C#C[C@]1(O)CC[C@H]2[C@@H]3CC=C4c5sc(Nc6ccncc6)nc5CC[C@]4(C)[C@H]3CC[C@@]21C | 21% | 2.23% (active) | -71.1% (active) | 21.7% | -62.9% (active) | -15.9% (active) | -70.8% (active) | -61.1% (active) | -44.3% (active) | -49.7% (active) | -71.4% (active) | -4.61% (active) | -49.4% (active) | -36.8% (active) | 1.97% (active) | 1.86% (active) | -83.9% (active) | -22.8% (active) |  | -55.1% (active) |
| O=C(c1ccc(O)cc1)[C@@H]1[C@@H]2CCCN2[C@@]2(C(=O)N(C(=O)c3ccc(F)cc3)c3ccccc32)[C@H]1c1ccc(F)cc1 | 102% | 75.7% | 84.2% | 82.5% | 105% | 89.9% | 96.2% | 85.4% | 103% | 95.1% | 86.6% | 104% | 73.5% | 93.3% | 94.3% | 78.3% | 95% | 75.4% |  | 99.2% |
| Cn1cc2c(c1)-c1c(sc3nc(-c4ccc(NC(=O)Nc5cc(C(C)(C)C)on5)cc4)cn13)CC2 | 57.9% | 15.3% | 66.2% | 49.8% | -23.4% (active) | 50.5% | -41% (active) | 22.3% | 93.1% | 60.5% | 12.2% | 21.9% | -1.5% (active) | 46.7% | 24.3% | 38.7% | 63.1% | 87.7% | 16.9% | 54.2% |
| CCN(CC)CCN1C(=O)c2c(c3c4cccnc4[nH]c3c3ccc4ccccc4c23)C1=O | 54.7% | 18.7% | 86.7% | 89.7% | 78.8% | 50.3% | 35.4% | 76.5% | 98.2% | 61.1% | 58.7% | 66.7% | 54.3% | 59.5% | 63.5% | 59.2% | 80% | 69.2% |  | 106% |
| Cc1ccc(-c2csc(N/N=C/c3nc4ccccc4n3C3CC3)n2)cc1 | 105% | -55.8% (active) | -72.9% (active) | 80.4% | 71.6% | 80.1% | 96.8% | 66% | 79.7% | 89% | 80.6% | 92.2% | 22% | 81.2% | 43.8% | 61.6% | 5.51% (active) | 95.1% |  | 103% |
| Clc1ccc(-c2csc(N/N=C/c3nc4ccccc4n3C3CC3)n2)cc1 | 113% | 107% | 96.3% | 96.7% | 107% | 94.7% | 96.5% | 99.4% | 91% | 91.9% | 90.5% | 99.8% | 82.4% | 98.3% | 97.2% | 98.4% | 97.1% | 98.4% |  | 101% |
| IP(CCCSc1n(Cc2ccc3ccccc3c2)c(-c2ccccc2)c(-c2ccccc2)[n+]1Cc1ccc2ccccc2c1)(c1ccccc1)(c1ccccc1)c1ccccc1 | 34.7% | 25.3% | 14.6% | 32.5% | 99.7% | 23.8% | 31.8% | 35.3% | 4.7% (active) | 51.5% | 94.5% | 2.7% (active) | 43% | 16.6% | 10.3% | 32.1% | 67.6% | 26.6% | 8% (active) | 32.8% |
| N#C/C(=C\c1ccc(N2CCCCC2)cc1)C(=O)Nc1sc2c(c1C#N)CCC2 | 101% | 90.7% | 100% | 96.4% | 83.5% | 90.3% | 95.8% | 89.6% | 91.7% | 102% | 95% | 98.8% | 86.8% | 99.2% | 96.8% | 91.5% | 98.7% | 90.2% | 89.8% | 95.2% |
| O=C(COc1ccc(C2SCC(=O)N2c2ccc(F)cc2)cc1)c1ccccc1 (stereo not given) | 104% | 91.6% | 97.9% | 81.4% | 102% | 89.4% | 94.5% | 102% | 100% | 93.6% | 95.7% | 109% | 83.1% | 91.5% | 101% | 79.2% | 97.7% | 61.4% | 87.6% | 102% |
| CC1CCc2c(sc3nc(SCC(=O)N/N=C/c4ccc(Cl)cc4)n(-c4ccccc4)c(=O)c23)C1 (stereo not given) | 97.8% | 100% | 99% | 89.5% | -2.72% (active) | 81.6% | 95.2% | 90% | 102% | 102% | 96.3% | 107% | 98.5% | 81.6% | 93.9% | 95.3% | 104% | 92.8% | 84.1% | 102% |
| COc1cccc(/C=C/C(=O)c2ccc(NC(=O)COc3cccc4cccnc34)cc2)c1 | 90.2% | 82.1% | 108% | 98.4% | 107% | 96.3% | 96.6% | 101% | 103% | 104% | 94.8% | 98.2% | 97.4% | 95.9% | 97.2% | 93.3% | 94.9% | 94.5% | 78% | 104% |
